Results published in PubChem BioAssay (NCI).
This is part of a sample that, as a whole, favours compounds with a hit. Of some 83,000 tested, about 20% had one in any assay.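 Single-concentration screen, 48 h exposure, 96-well plates. Endpoint: percent growth. Below 10 = active.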 Active and inactive are the calls of the source.

system: HS 578T breast; assay: NCI-60 one-dose screen, 48 h (100 = growth as untreated, 0 = no growth, -100 = all killed); details: 10 µM unless noted
Description: Growth inhibition of the HS 578T human tumor cell line is measured as a screen for anti-cancer activity. Cells are grown in 96 well plates and exposed to the test compound for 48 hours. Compounds are tested at a single concentration, which is 10^-5 M for most compounds. The reported endpoint is percent growth (GI% or GIPRCNT), where numbers from 0 - 100% represent growth inhibition, and numbers from -100% - 0 represent cell death. For example, a value of 40 represents 60% growth inhibition. A value of 0 means no net growth occurred over the course of the experiment. A value of -40 indicates 40% of cells at the beginning of the experiment died by the end of the experiment. A value of -100 means all cells are dead at the end of the experiment.
NCI-60 Human Tumor Cell Lines Screen was performed using the standard one-dose NCI protocol, which is described in more detail at https://dtp.cancer.gov/discovery_development/nci-60/default.htm.
Compounds with GIPRCNT values below 10 were considered active. Activity score was based on GIPRCNT using the following formula: […]
Score is 0 for GIPRCNT values of 100 or above, 50 for GIPRCNT values of 0, and 100 for GIPRCNT values of -100.

Row | Compound | growth
1 | COc1ccc(NC(=O)c2sc3nc4c(cc3c2N)CCCC4)cc1 | 43.4% (inactive)
2 | COc1ccc2nc3ccccc3c(NCc3ccccc3)c2c1 | 25.2% (inactive)
3 | CC1O[C@@H]2C[C@@](O)([C@H]1O)n1c3ccccc3c3c4c(c5c6ccccc6n2c5c31)C(=O)NC4=O (stereo not given in full) | 82.6% (inactive)
4 | CN1CCCc2cc(/C=C3/SC(=S)N(CCc4ccc(O)cc4)C3=O)ccc21 | 93.9% (inactive)
5 | C=NNc1ccccc1 | 97.7% (inactive)
6 | CCCCCCCCNc1cc2c3c(c1)CCCN3CCC2 | 23.3% (inactive)
7 | COc1ccc(NC(=O)c2ccc(C(=O)Nc3ccc(OC)cc3OC)cc2)c(OC)c1 | 39.3% (inactive)
8 | CC1=NN(c2ccc(Cl)cc2)CC1(C)N=O (stereo not given) | 82.9% (inactive)
9 | CC[C@@H](c1ccc2cc(OC)ccc2c1)C(C)(C)C(=O)F | 91.8% (inactive)
10 | CCOC(=O)C1CCN(c2ccc(N3C[C@@H](CNCc4ccc(C(=N)N)cc4)OC3=O)cc2)CC1 | 102% (inactive)
11 | COc1cc(-c2nc(SCCC(C)C)nc(N3CCOCC3)c2C#N)cc(OC)c1OC | 76.7% (inactive)
12 | COc1ccc(-c2cc(-c3cc(OC)c(OC)c(OC)c3)c(C#N)c(=O)n2CCCCCC(=O)NO)cc1 | 85.2% (inactive)
13 | COc1cc(C(=O)/C=C/c2c(-c3cccs3)nc3ccccn23)cc(OC)c1OC | -1.24% (active)
14 | O=[N+]([O-])/C(=C\c1ccco1)c1ccccc1Cl | 84.8% (inactive)
15 | O=C1/C=C/[C@@H](O)[C@@H]2C[C@@H](O)C[C@H]2/C=C/CCC[C@H](CCOCc2ccccc2)O1 | 23.8% (inactive)
16 | CCn1cc(CNc2ccc(C(=O)Nc3cc4cc(OC)c(OC)cc4c(C)n3)cc2)c(C)n1 | 82.7% (inactive)
17 | O=C(Cn1cc(CN2C(=O)c3ccccc3S2(=O)=O)nn1)Nc1cccc(Cl)c1 | 107% (inactive)
18 | Cc1ccc(C(=O)c2ccc(CC(=O)N/N=C/c3ccc(O)cc3O)n2C)cc1 | 74.9% (inactive)
19 | Cc1ccc(/C=C2\CN(C(=O)C(Cl)Cl)C/C(=C\c3ccc(C)cc3)C2=O)cc1 | 9.67% (active)
20 | CCN(CC)CCCC(C)Nc1ccc2cc(OC)ccc2n1 (stereo not given) | 99.9% (inactive)

Row | Compound | growth
21 | COc1ccc(/C(C)=C(\c2ccc(OCCN3CCCCCC3)cc2)c2ccc(OC(=O)c3ccccc3)cc2)cc1 | 35.9% (inactive)
22 | CC(C)CN1CC(C(=O)Nc2ccc3c(c2)-c2ccccc2C3)CC1=O (stereo not given) | 28.8% [50 µM] (inactive)
23 | O=C(CCl)Nc1ccc2c(Nc3cc(O)ccc3Cl)ncnc2c1 | 4.71% (active)
24 | COc1cc(/C=N/Nc2ccccc2F)cc(OC)c1OC | 94.9% (inactive)
25 | CC(/C=C1\SC(=S)N(CC(=O)NC(Cc2c[nH]c3ccccc23)C(=O)O)C1=O)=C\c1ccccc1 (stereo not given) | 103% (inactive)
26 | CC(C)CCC[C@@H](C)C1CCC2C3CCC4=C/C(=N/OCCN(C)C)CC[C@]4(C)C3CC[C@@]21C (stereo not given in full) | 83.8% (inactive)
27 | COCC[C@H]1CCC/C=C/[C@@H]2C[C@H](O)C[C@H]2[C@H](O)/C=C/C(=O)O1 | 30.1% (inactive)
28 | CC(=O)N/C(=C1/OC(C(O)C(O)C(O)CO)CN1C)[P+](c1ccccc1)(c1ccccc1)c1ccccc1 (stereo not given) | 114% (inactive)
29 | Cc1ccc2nc(Cl)c(Cn3nnnc3SCc3ccccc3)cc2c1 | 83.1% (inactive)
30 | COc1ccc2c(O)c(/C=C3\N=Nc4ccccc43)oc2c1C[C@H]1CCNC[C@H]1F | 54.7% (inactive)
31 | COc1cccc(/C=C/C(=O)c2cc3c(N)c(C(=O)Nc4ccccc4C)sc3nc2C)c1 | 13.9% (inactive)
32 | COc1ccc(NC(=O)c2cccc(C3CCc4c(cc(OC)c(OC)c4OC)O3)c2)cc1 (stereo not given) | 22% (inactive)
33 | CCn1cc(C2=C(c3cn(C)c4ncccc34)C(=O)NC2=O)c2cccnc21 | 32% (inactive)
34 | O=c1ccc2nc(C(F)(F)F)nn(-c3ccccc3)c-2c1 | 74% (inactive)
35 | O=C(Cn1nnc2ccccc21)Nc1ccc(-c2nc3ccccc3s2)cc1 | 112% (inactive)
36 | COc1cc(C2Cc3ncccc3-c3[nH]c(=O)c4cccnc4c32)cc(OC)c1OC (stereo not given) | 41.9% (inactive)
37 | Cc1nc2ccccc2c(/C=C/c2ccc(C(F)(F)F)cc2)c1C(=O)/C=C/c1ccccc1 | -0.739% (active)
38 | CCOC(=O)c1cn2ncnc(Oc3ccc(NC(=O)NC4CC4)c(F)c3)c2c1C | 103% (inactive)
39 | COc1cc2c(cc1O)[C@@]1(C)[C@H](c3ccccc3Br)OC(=O)N1CC2 | 97.9% (inactive)
40 | COc1ncc2cc1NS(=O)(=O)c1cccc(c1)C(=O)NCC1=CC=C(S1)c1ncnc3c1SC2=C3C | 12.7% (inactive)
